Assay outcomes: PubChem, National Center for Advancing Translational Sciences (NCATS)
Rows were chosen to be rich in hits. Some 0.77% of all compounds tested hit in one or more screens of this group.
NS1 inh: qHTS Assay for Inhibitors of Influenza NS1 Protein Function; Potency, µM (top dose mostly 46.1 µM), for the others: at the highest dose activity, positive = more growth; actives 0.4% (n = 270,000); also: potency is read from the fitted curve at half-maximal effect; actives are rising curves; nearly all actives have a fitted effect of over 50% in size
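Read-out: OD600 growth recovery of NS1-expressing budding yeast. Cells grown overnight at 30C in -URA glucose medium, washed, resuspended and diluted 1:100 in 2% galactose assay medium, pH 6.0. Same strain lacking NS1 served as positive control.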
RE007 growth inh: qHTS Assay for Inhibitors of the HIV-1 protein Vpr | Potency, µM (highest dose often 92.2 µM), inactives show top-dose activity change, negative = less growth, hits mostly inhibitors | actives 0.21% (n = 360,000) | S. pombe RE007 Vpr strain, BacTiter-Glo ATP luminescence, 24 h; active = well fitted falling curve with a large enough effect; inconclusive = small, poorly fitted or top-dose-only effect; inactive = no such curve, though single readings can be large or run the other way; also: potency is read from the fitted curve at half-maximal effect; % is scaled to controls: 0 for no effect and ±100 for the full control effect; nearly all actives have a fitted effect of over 50% in size
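Fission yeast RE007 carrying one integrated HIV-1 vpr copy, seeded at OD 0.01 in PMG+AL medium with 23 nL pinned compound. Grown 24 h at 30 degrees; viability read by BacTiter-Glo luminescence after 5 min.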
Tb PYK inh: qHTS of Trypanosoma Brucei Inhibitors; pyruvate kinase (Trypanosoma brucei), Q57TT1; AID 624173, 2012; actives 0.12% (n = 410,000); Potency, µM (doses to about 76.8 µM), for inactives: at the highest dose activity, negative = inhibition, most hits filed as inhibitors; TbPYK enzyme, Kinase-Glo Plus ATP luminescence, 45 min; active = well fitted curve in the direction sought with a large enough effect; inconclusive = small, poorly fitted or top-dose-only effect, or another doubt; inactive = no such curve, though single readings can be large; an effect the other way counts as inactive or inconclusive; also: potency is read from the fitted curve at half-maximal effect; % is scaled to controls: 0 for no effect and ±100 for the full control effect; nearly all actives have a fitted effect of over 50% in size
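Glycolytic pyruvate kinase of T. brucei was incubated with substrate, test compound and 130 uM ADP for 45 minutes at room temperature. Luminescent Kinase-Glo Plus signal was measured after 10 minutes.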
LmPK inhibitor: qHTS Assay for Inhibitors of Leishmania Mexicana Pyruvate Kinase (LmPK). Q27686. purified LmPK, Kinase-Glo ATP luminescence, 1 h. Potency, µM (series often up to 57.5 µM), without a hit: at the highest dose activity change, negative = inhibition, hits mostly inhibitors. actives 0.37% (n = 290,000). AID 1721, 2009; active = well fitted curve in the direction sought with a large enough effect; inconclusive = small, poorly fitted or top-dose-only effect, or another doubt; inactive = no such curve, though single readings can be large; an effect the other way counts as inactive or inconclusive; also: potency is read from the fitted curve at half-maximal effect; % is scaled to controls: 0 for no effect and ±100 for the full control effect
Target sequence (Q27686 whole entry, looked up): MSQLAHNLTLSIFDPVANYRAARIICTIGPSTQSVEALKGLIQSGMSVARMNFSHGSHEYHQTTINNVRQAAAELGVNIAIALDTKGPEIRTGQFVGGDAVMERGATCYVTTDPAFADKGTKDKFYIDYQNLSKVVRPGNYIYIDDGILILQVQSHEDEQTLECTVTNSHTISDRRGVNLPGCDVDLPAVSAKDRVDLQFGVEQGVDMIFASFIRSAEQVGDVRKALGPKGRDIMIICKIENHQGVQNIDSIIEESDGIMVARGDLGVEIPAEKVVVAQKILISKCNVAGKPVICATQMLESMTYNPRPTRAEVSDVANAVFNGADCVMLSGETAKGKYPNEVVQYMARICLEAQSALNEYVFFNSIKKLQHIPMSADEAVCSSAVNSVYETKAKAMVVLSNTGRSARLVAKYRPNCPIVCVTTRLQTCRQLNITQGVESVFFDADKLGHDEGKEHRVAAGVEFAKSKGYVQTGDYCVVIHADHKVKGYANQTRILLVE
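0.1 nM LmPK, 0.5 mM PEP, 0.1 mM ADP; 50 mM imidazole pH 7.2, 7 mM MgCl2, 50 mM KCl; 1 h RT. Kinase-Glo luminescence readout, normalized to no-enzyme (full inhibition) and uninhibited wells.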
NS1 inh valid: Assay for Inhibitors of Influenza NS1 Protein Function: Hit Validation. shares compounds with NS1 inh. influenza NS1 function cell assay, 15-point titration. activity change, negative = inhibition, % at 32.9 µM. 1,400 tested, under 10 active; also: 0% is about no effect
Flu PR8 replic: Assay for Inhibitors of Influenza NS1 Protein Function: Influenza virus replication assay in MDCK cells infected with virus A/PR/8/34 | actives 30% (n = 95) | shares compounds with NS1 inh | AID 504647, 2011 | MDCK infected influenza A/PR/8/34, virus titer TCID50; stronger effect = lower value | virus titer (log TCID50), log10 TCID50 at 5 µM; call rule not given here
An asterisk follows results filed as active; ? = inconclusive; . = not tested or not shown; [ ] = remark or other dose. Unless noted, calls follow the shape of the full dose curve.

SMILES | NS1 inh | RE007 growth inh | Tb PYK inh | LmPK inhibitor | NS1 inh valid | others
CCC(=O)N1CCc2cc(Br)cc(S(=O)(=O)N3CCCC(C(=O)N(C)c4ccc(Br)cc4)C3)c21 (stereo unspecified) | . | . | -5% | . | .
Cc1ccc(/C=N/NC(=O)c2n[nH]c3c2CCCC3)cc1 | -2% | -13% | 1% | 5% | .
COc1ccc(C(c2c(NC(=O)c3ccccc3)sc(C)c2C)N2CCN(CCO)CC2)cc1 (stereo unspecified) | ? | 4% | -4% | 1% | -18
COc1ccc([N+](=O)[O-])c(S(=O)(=O)c2ccccc2)n1 | -97% | ? | 5% | 1% | .
Cc1ccc(S(=O)(=O)N2CCC(C(=O)Nc3ccccc3N3CCCCC3)CC2)cc1 | 5µM* | -3% | 0% | -3% | 4
O=C(CSc1nnc(-c2ccc(O)cc2)n1-c1ccccc1)CC(=O)Nc1ccccc1 | 10µM* | 4% | -17% | 1% | 23
Oc1ccccc1C=NCc1ccccc1 | . | . | -4% | . | .
O=C(CSc1ccccc1F)NCC(c1cccs1)N1CCOCC1 (stereo unspecified) | . | -16% | -3% | . | .
CCCCC[C@H](O)/C=C\[C@H]1[C@H](C/C=C\CCCC(=O)O)[C@@H](O)C[C@H]1O (tested in a mixture with another compound) | . | . | 3%[33.2 µM] | . | .
Cc1ccc(SCc2nc(N)nc(Nc3ccccc3C)n2)cc1C | -12% | -6% | -4% | 0% | .
O=C(NCc1ccc2c(c1)OCO2)C12CN(Cc3ccccc3)CC1C(c1cccc([N+](=O)[O-])c1)=NO2 (stereo unspecified) | 13µM* | -4% | 0% | 5% | -11
Cc1ccc(C)c(S(=O)(=O)Nc2ccccc2C(=O)Nc2ccc(S(=O)(=O)Nc3ncccn3)cc2)c1 | 11µM* | -3% | -14% | -7% | 25
Cc1nn(-c2ccccc2)c2c1C(c1ccc([N+](=O)[O-])cc1)N1C(=N2)C(=O)Nc2ccccc21 (stereo unspecified) | 10µM* | 22% | 0% | 0% | 7
O=C(COC(=O)c1cc(-c2cccs2)nn1-c1ccccc1)Nc1ccc(Cl)c([N+](=O)[O-])c1 | 11µM* | -6% | -1% | 6% | -15
COc1ccccc1N(CC(=O)N1CCC(C)CC1)S(=O)(=O)c1ccc(C)cc1 | . | . | 8% | . | .
COc1ccc(C(=O)Cn2nnc(-c3ccccc3NC(=O)c3ccco3)n2)cc1 | 10µM* | 5% | -16% | 4% | 9
CCCCNC(=O)c1onc(CCl)c1C(=O)OC | 1.1µM* | -13% | 0% | 0% | -8
COCCNC(=O)CSc1nc2cc3c(cc2c(=O)n1CCCCCC(=O)NCCc1ccc(OC)c(OC)c1)OCO3 | . | . | -1% | . | .
OCC(O)COc1ccc(Cl)cc1 (stereo unspecified) | . | . | 0% | . | .
CCCc1ccc2oc(C(=O)N(Cc3nccn3C)C(C)C)c(C)c2c1 | ? | -23% | -7% | 9% | ?
O=C(/C=C/c1ccc(Cl)c([N+](=O)[O-])c1)Nc1cccc(NC(=O)c2ccco2)c1 | 18µM* | 18% | -3% | 2% | 8
COc1ccc2[nH]c3c(c2c1)CCNC3 | 18µM* | 3% | -1% | . | 13
COC(=O)c1ccc(NC(=O)CSc2nc(=O)n(Cc3ccco3)c3c2CCC3)cc1 | . | . | 0% | . | .
O=C(N/N=C/CCc1ccccc1)c1ccc(CN2c3cccc4cccc(c34)S2(=O)=O)cc1 | 8.9µM* | -10% | -12% | 5% | 25
Cc1cc(/C=N/NC(=O)c2ccoc2C)cc(C)c1O | . | 3% | -8% | . | .
SMILES | NS1 inh | RE007 growth inh | Tb PYK inh | LmPK inhibitor | NS1 inh valid | others
O=C1/C(=C/c2cccs2)Cc2ccccc21 | -14% | ? | 6% | ? | .
CCOC(=O)c1cnn2c(N)c(C#N)nnc12 | 5µM* | 2% | -2% | -1% | -15
Cc1ccc(C)c(NC(=O)CCC(=O)NN=C2CCCC2)c1 | 8% | 4% | 1% | -2% | .
O=C(Nc1ccc(N2CCCCCC2)cc1)c1ccccc1Cl | -3% | -19% | 4% | 0% | .
COc1cc(/C=N/NC(=O)c2ccc(CN3C(=O)c4cccc5cccc3c45)cc2)cc(OC)c1O | 13µM* | 0% | -9% | 1% | 18
C=CCNC(=O)C1CC(=O)N(c2ccc(OCC(=O)Nc3c(C)cccc3C)cc2)C1 (stereo unspecified) | ? | -8% | -4% | 0% | -17
O=[N+]([O-])c1ccccc1S(=O)(=O)Oc1ccccc1/C=N/n1cnnc1 | 20µM* | 4% | 3% | -1% | -30
Cn1c(=O)n(-c2ccccc2)c(=O)c2c3c(sc21)COC(C)(C)C3 | 8.9µM* | 11% | 1% | 6% | 9
CCCOc1ccc(CNC(=O)c2ccc(C)c(-n3c(C)nc4cccnc43)c2)cc1 | . | . | -1%[15.4 µM] | . | .
COc1ccc(C(=O)Nc2nc3c(s2)CCCC3)cc1S(=O)(=O)N1CCCc2ccccc21 | 13µM* | -18% | -4% | 0% | -5
N/C(=N\OC(=O)c1ccc(F)cc1)c1cccc([N+](=O)[O-])c1 | -30% | -5% | 3% | -2% | .
Cc1cc(C(=O)CN(Cc2ccc(F)cc2)S(=O)(=O)c2ccc3c(c2)OCCO3)c(C)n1C | 11µM* | 8%[3.69 µM] | . | 1% | -16
Cc1ccc(-n2nc3c(c2NC(=O)/C=C\c2ccc4c(c2)OCO4)CSC3)c(C)c1 | 8.9µM* | 8% | -3% | 1% | 3
O=C(NCc1cccnc1)C1CCCN(S(=O)(=O)c2ccc(Cl)cc2)C1 (stereo unspecified) | -11% | -15% | 1% | 2% | .
Cc1ccc(OC2=NS(=O)(=O)c3ccccc32)cc1 | 11% | 2%[3.69 µM] | . | 4% | .
CC(C)C1=C[C@@]23CC[C@@H]4[C@](C)(CCC[C@@]4(C)C(=O)O)[C@@H]2C[C@@H]1[C@@H](C(=O)O)[C@@H]3C(=O)O | -6% | . | . | . | .
